# Measurements taken from PubChem BioAssay (EPA / NIEHS).
# Results filed as inconclusive are left out. Activity calls are given as the source filed them. The calls were made as follows: active = hit-call score of the fitted dose curve at least 0.9, where 1 is the maximum; inconclusive = response in the unintended direction; inactive = score below 0.9.
# Target: Estrogen receptor (Homo sapiens) + Estrogen receptor beta (Homo sapiens) (UniProt P03372+Q92731)
# Assay: OT_ER_ERaERb_0480: Odyssey Thera (OT) 8-hour HEK293T Protein-Complementation Assay for Estrogen Receptor-alpha/-beta Heterodimer (AID 2283352)
# Protocol: OT_ER_ERaERb_0480 is a cell-based assay that uses HEK293T, a human kidney cell line, with measurements taken at 8 hours after chemical dosing in a 384-well plate.OT_ER_ERaERb_0480 is one of one assay component(s) measured or calculated from the OT_ER_ERaERb_0480 assay. It is designed to make measurements of protein fragment complementation, a form of binding reporter, as detected with fluorescence intensity signals by Protein-fragment Complementation technology.Data from the assay component OT_ER_ERaERb_0480 was analyzed into 1 assay endpoint. This assay endpoint, OT_ER_ERaERb_0480, was analyzed in the positive analysis fitting direction relative to DMSO as the negative control and baseline of activity. Using a type of binding reporter, measures of receptor for gain-of-signal activity can be used to understand the binding at the pathway-level as they relate to the gene ESR1 and ESR2. Furthermore, this assay endpoint can be referred to as a primary readout, because the performed assay has only produced 1 assay endpoint. To generalize the intended target to other relatable targets, this assay endpoint is annotated to the nuclear receptor intended target family, where the subfamily is steroidal.
# Protein-fragment complementation assay, or PCA, is a method for the identification and quantification of protein-protein interactions. In the PCA, the proteins of interest ("bait" and "prey") are each covalently linked to fragments of a third protein (e.g. DHFR, which acts as a "reporter"). Interaction between the bait and the prey proteins brings the fragments of the reporter protein in close proximity to allow them to form a functional reporter protein whose activity can be measured. […] Fluorescent signal in the basal state of the assay is very low and is primarily punctuate and cytoplasmic. Modulation of this assay is quantified as an increase in mean fluorescence intensity in the nucleus (for agonists) or in the nucleus and cytoplasm (antagonists) relative to vehicle controls, and can be quantified on a high content imaging device or a laser scanning cytometer. The latter instrument is favored for this assay because of the rapid mode of data acquisition, the ability to acquire data from the entire cell population in a well (as opposed to a fraction of the well on the high content devices) and the larger dynamic range typically achieved with this instrument. To assess sensitivity of the ER alpha/ER beta LBD assay to ligand, cells were treated with the ER agonist 17- beta-estradiol (E2) in 10-point concentration- response format for 8 hours and monitored response on a laser scanning plate cytometer (Acumen eX3; TTP Lab Tech).
# Estrogen receptor (Homo sapiens) + Estrogen receptor beta (Homo sapiens), sequence (P03372 whole entry, looked up): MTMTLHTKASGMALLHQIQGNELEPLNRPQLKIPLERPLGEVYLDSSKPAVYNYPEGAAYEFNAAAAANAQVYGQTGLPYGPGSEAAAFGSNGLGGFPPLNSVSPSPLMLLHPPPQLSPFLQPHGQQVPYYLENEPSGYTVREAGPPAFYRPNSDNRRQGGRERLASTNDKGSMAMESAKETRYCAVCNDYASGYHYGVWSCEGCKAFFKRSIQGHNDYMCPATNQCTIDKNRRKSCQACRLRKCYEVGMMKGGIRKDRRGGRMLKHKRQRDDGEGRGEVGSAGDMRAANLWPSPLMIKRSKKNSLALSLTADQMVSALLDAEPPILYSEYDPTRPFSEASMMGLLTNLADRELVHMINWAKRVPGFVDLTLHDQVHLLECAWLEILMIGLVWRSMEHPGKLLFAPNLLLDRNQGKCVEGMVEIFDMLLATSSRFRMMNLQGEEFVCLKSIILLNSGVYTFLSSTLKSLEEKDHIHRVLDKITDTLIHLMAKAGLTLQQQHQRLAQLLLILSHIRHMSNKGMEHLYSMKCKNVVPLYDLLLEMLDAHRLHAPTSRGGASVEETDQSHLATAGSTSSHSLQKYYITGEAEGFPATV
# Estrogen receptor (Homo sapiens) + Estrogen receptor beta (Homo sapiens), sequence (Q92731 whole entry, looked up): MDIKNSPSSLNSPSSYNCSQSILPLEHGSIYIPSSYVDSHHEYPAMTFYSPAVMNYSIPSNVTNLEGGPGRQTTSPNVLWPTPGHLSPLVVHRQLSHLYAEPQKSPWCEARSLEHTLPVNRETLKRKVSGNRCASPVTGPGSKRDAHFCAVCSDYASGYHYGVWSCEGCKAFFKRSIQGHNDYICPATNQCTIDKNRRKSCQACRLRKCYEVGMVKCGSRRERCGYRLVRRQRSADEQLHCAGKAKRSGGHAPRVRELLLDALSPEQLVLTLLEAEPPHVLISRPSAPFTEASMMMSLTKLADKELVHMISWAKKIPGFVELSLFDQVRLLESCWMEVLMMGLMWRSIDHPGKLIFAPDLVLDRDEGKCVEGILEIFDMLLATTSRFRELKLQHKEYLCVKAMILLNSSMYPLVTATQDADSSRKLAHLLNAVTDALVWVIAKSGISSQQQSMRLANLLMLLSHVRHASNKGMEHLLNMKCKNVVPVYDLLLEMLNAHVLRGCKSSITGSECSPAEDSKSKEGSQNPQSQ
SMILES,outcome,AC50
NC(=O)Nc1ccc(Cl)cc1,inactive,
OCCOCCOCCOCCO,inactive,
CCCCCCCCC,inactive,
CCCCCCCCCC=O,inactive,
CCC/C=C/C=O,inactive,
Cc1ccc(S)cc1,inactive,
CC1COc2ccccc2N1C(=O)C(Cl)Cl (centres undefined),inactive,
CCCCCCCCCCCCCC(=O)O,inactive,
CCCCc1ccc(N)cc1,,50 µM (active)
CC(C)(N)CO,inactive,
CCN(CC)c1ccc2c(-c3ccccc3C(=O)O)c3ccc(=[N+](CC)CC)cc-3oc2c1,,12 µM (active)
OCCN1CCNCC1,inactive,
CCCCOCCOCCOCCOCCO,inactive,
CC(=O)OCCOC(C)=O,inactive,
CC(C)c1cccc(O)c1,,52 µM (active)
O=C1c2ccccc2C(=O)N1SC1CCCCC1,inactive,
CCCCCCCCC=O,inactive,
C=C(C)C(=O)O,inactive,
c1ccc(CCCc2ccccn2)cc1,inactive,
